For 9 molecules, growth results are on record in PubChem BioAssay (NCI).

This is part of a sample that, as a whole, favours compounds with a hit. Of some 83,000 tested, about 20% had one in any assay.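 The test compound was applied at a single concentration to cells in 96-well plates for 48 hours, and percent growth was recorded.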 A number with no mark means an inactive call. Calls of active or inactive are those of the source. The calls were made as follows: active = growth percent below 10; inactive = the rest.

What all share (test): NCI-60 one-dose screen, 48 h (100 = growth as untreated, 0 = no growth, -100 = all killed)
Conditions in all cases: 10 µM unless noted

Assay [1] deals with SK-MEL-2 melanoma.
Assay [2] deals with EKVX NSCLC.
Assay [3] deals with SN12C renal.
Assay [4] relates to UO-31 renal.
In assay [5] the test system is TK-10 renal.
For assay [6], the system named is ACHN renal.
Assay [7] relates to CAKI-1 renal.
In assay [8] the test system is A498 renal.
For assay [9], the system named is CCRF-CEM leukemia.
In assay [10] the test system is MOLT-4 leukemia.
Assay [11] concerns RPMI-8226 leukemia.
Assay [12] concerns OVCAR-8 ovarian.
Assay [13] has as its system OVCAR-5 ovarian.
Assay [14] concerns OVCAR-4 ovarian.
Assay [15] has as its system SK-OV-3 ovarian.
Assay [16] deals with IGROV1 ovarian.
The subject of assay [17] is OVCAR-3 ovarian.
Assay [18] has as its system HS 578T breast.
Assay [19] concerns NCI/ADR-RES ovarian.
Assay [20] deals with SR leukemia.

As for `O=c1n(CC2CO2)c(=O)n(CC2CO2)n1CC1CO1` (stereo not drawn), the growth in [1] is 41.1%; in [2], 97.4%; in assay [3] it was 69.7%; in assay [4], 51%; in assay [5], 74.2%; in assay [6], 22.3%. For the same molecule, the growth in assay [7] was 28.6%; in [8], 85.2%; in assay [9] it was 37.5%; in [10] it was 19.2%; in assay [11] it was 57.5%; in assay [12] it was 75%. Also, the growth in assay [13] was 130%; in assay [14] it was 85.2%; in assay [15], 49.2%; in assay [16] it was -4.87% (active); in [17], 72.7%; in [18], 90.5%. In assay [19], the growth is 65.5%.

With `O=CNCCc1ccccc1`, the growth is 105% in assay [1]; 97.3% in assay [2]; 90% in assay [3]; 87.8% in assay [4]; 92.4% in assay [5]; 98.5% in assay [6]. In addition, the growth was 93.8% in assay [7]; 111% in [8]; 103% in assay [9]; 96.8% in assay [10]; 102% in assay [11]; 102% in [12]. The growth in assay [13] was 97.7%; in assay [14], 103%; in assay [16] it was 110%; in assay [17], 115%; in [18], 102%; in [19], 106%.

Take `ClCC(Cl)[C@@H]1CC2C=CC1C2` (stereo partly drawn): the growth in [1] was 112%; in [2], 98.3%; in assay [3], 102%; in assay [4] it was 88.7%; in [5] it was 114%; in assay [6], 108%. The growth is 100% in assay [7]; 80.2% in assay [8]; 114% in assay [10]; 112% in assay [20]; 104% in [11]; 96.2% in assay [12]. The growth in assay [13] is 110%; in [14], 104%; in assay [16], 114%; in assay [17], 119%; in assay [18] it was 108%; in assay [19] it was 105%.

For the molecule `C=C1C(=O)C2CCN1CC2`, the growth in assay [1] is 105%; in [2], 103%; in assay [3], 101%; in [4], 89.1%; in assay [5] it was 99.9%; in assay [6], 86.8%. For the same molecule, the growth was 92% in assay [7]; 97.6% in assay [8]; 78.2% in [10]; 26.1% in assay [20]; 93.8% in [11]; 110% in assay [12]. For the same molecule, the growth in [13] is 99.6%; in assay [14] it was 101%; in assay [15], 105%; in assay [16] it was 122%; in assay [17], 85.2%; in assay [18], 101%. The growth in [19] is 104%.

Consider `O=C(CCCl)OCCOc1ccccc1`, for which the growth was 104% in [1]; 109% in assay [2]; 104% in assay [3]; 88.5% in [4]; 100% in assay [5]; 106% in [6]. Besides, the growth was 102% in assay [7]; 89% in assay [8]; 92.1% in assay [10]; 94.5% in assay [20]; 53.6% in assay [11]; 102% in [12]. Further, the growth was 109% in [13]; 102% in assay [14]; 100% in [15]; 104% in assay [16]; 104% in assay [17]; 98.8% in assay [18]. Moreover, the growth in assay [19] was 106%.

`O=C(O)CSCC(=O)Nc1cc(C(F)(F)F)ccc1Cl`: the growth in assay [1] was 111%; in assay [2] it was 105%; in assay [3], 102%; in [4] it was 84.4%; in assay [5], 110%; in [6], 106%. The growth in assay [7] was 89.4%; in [8], 139%; in assay [9], 101%; in [20], 96.1%; in [11], 106%; in assay [12] it was 107%. Moreover, the growth in assay [13] is 104%; in assay [14] it was 119%; in assay [15], 109%; in assay [16] it was 112%; in assay [17] it was 113%; in assay [18] it was 101%. Besides, in assay [19], the growth is 117%.

Turning to `Cc1cccc(C)c1NC(=S)/N=C\c1c(O)[nH]c(=O)[nH]c1=O`, the growth in assay [1] was 103%; in assay [2] it was 77.3%; in assay [3] it was 98.5%; in assay [4], 89.5%; in assay [5], 106%; in [6], 102%. For the same molecule, the growth in assay [7] was 96.5%; in assay [8], 103%; in assay [9], 98.9%; in assay [11], 98.3%; in [12], 108%; in assay [13], 109%. The growth in assay [14] was 104%; in assay [15], 94%; in assay [16] it was 101%; in assay [17], 111%; in assay [18], 92%; in assay [19], 108%.

`Nc1c(O)c(S(=O)(=O)O)c(O)c2c1C(=O)c1ccccc1C2=O`: the growth was 6.13% (active) in [1]; 33.8% in assay [2]; 28.1% in [3]; 12.2% in assay [4]; 21.7% in assay [5]; 4.01% (active) in [6]. Further, the growth in [7] is 13.5%; in [8] it was 5.41% (active); in [9], 28%; in [20] it was 13.8%; in assay [11] it was 11.5%; in assay [12], 27.8%. For the same molecule, the growth is 42.8% in assay [13]; 26.1% in [14]; 22.9% in [15]; 19.2% in [16]; 8.87% (active) in [17]; 59.7% in assay [18]. The growth in assay [19] was 17.8%.

On to `CC(=O)NC(CCC(=O)c1ccccc1)C(=O)O` (stereo not drawn), for which the growth in assay [1] was 104%; in [2] it was 99.2%; in assay [3], 98.5%; in assay [4] it was 98.5%; in [5], 93.8%; in assay [6], 108%. The growth was 102% in assay [7]; 99.4% in [8]; 103% in [9]; 16.6% in assay [20]; 91.4% in assay [11]; 101% in assay [12]. Also, the growth in [13] was 98.3%; in [14], 100%; in assay [15], 87.5%; in [16], 104%; in assay [17], 107%; in assay [18], 108%. Further, in [19], the growth is 106%.
